Screening results as filed in PubChem.
JMJD2A Tudor inh: qHTS Assay for Inhibitors of JMJD2A-Tudor Domain; Lysine-specific demethylase 4A (Homo sapiens), O75164; AlphaScreen JMJD2A-Tudor / H3K4me3 peptide binding; Potency, µM (titrated, usually from 114 µM), most hits filed as inhibitors; 390,000 tested, 4.4% active; further: nearly all actives have a fitted effect of over 50% in size
HP1b binding inh: HTS for Inhibitors of HP1-beta Chromodomain Interactions with Methylated Histone Tails. Chromobox protein homolog 1 (Homo sapiens), P83916. AlphaScreen HP1-beta / biotin-H3K9me3 peptide binding. Potency, µM (highest dose often 114 µM), actives largely listed as inhibitors. 390,000 tested, 0.56% active; further: nearly all actives have a fitted effect of over 70% in size
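HP1-beta protein (50 nM final) preincubated 30 min at room temperature with biotinylated H3(1-18)K9me3 peptide (50 nM) in PBS pH 7.4, 0.01% Tween-20, then compound added for 30 min. AlphaScreen streptavidin donor/nickel chelate acceptor beads (10 ug/mL final), 30 min dark, luminescence read.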
G9a inh: qHTS Assay for Inhibitors of Histone Lysine Methyltransferase G9a; AID 504332, 2011; 350,000 tested, 8.8% active; Potency, µM (series often up to 102 µM), usual class: inhibitors; G9a H3K9 monomethylation, AlphaScreen, 2 h; Histone-lysine N-methyltransferase EHMT2 (Homo sapiens), Q96KQ7; further: nearly all actives have a fitted effect of over 75% in size
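Chemiluminescent proximity detection of H3K9 monomethylation, read after 10 min bead incubation in the dark. Reaction: 20 nM G9a, 500 nM biotin-H3K9 peptide, 20 uM SAM cofactor, 2 h, room temperature, following 15 min enzyme-compound preincubation.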
BAZ2B block: qHTS Assay for Inhibitors of BAZ2B. Bromodomain adjacent to zinc finger domain protein 2B (Homo sapiens), Q9UIF8. AlphaScreen BAZ2B-H3K14Ac peptide displacement. Potency, µM (top dose mostly 114 µM), actives largely listed as inhibitors. 360,000 tested, 4.4% active; further: nearly all actives have a fitted effect of over 60% in size
Target sequence (Q9UIF8 whole entry, looked up, the tested form may be a part): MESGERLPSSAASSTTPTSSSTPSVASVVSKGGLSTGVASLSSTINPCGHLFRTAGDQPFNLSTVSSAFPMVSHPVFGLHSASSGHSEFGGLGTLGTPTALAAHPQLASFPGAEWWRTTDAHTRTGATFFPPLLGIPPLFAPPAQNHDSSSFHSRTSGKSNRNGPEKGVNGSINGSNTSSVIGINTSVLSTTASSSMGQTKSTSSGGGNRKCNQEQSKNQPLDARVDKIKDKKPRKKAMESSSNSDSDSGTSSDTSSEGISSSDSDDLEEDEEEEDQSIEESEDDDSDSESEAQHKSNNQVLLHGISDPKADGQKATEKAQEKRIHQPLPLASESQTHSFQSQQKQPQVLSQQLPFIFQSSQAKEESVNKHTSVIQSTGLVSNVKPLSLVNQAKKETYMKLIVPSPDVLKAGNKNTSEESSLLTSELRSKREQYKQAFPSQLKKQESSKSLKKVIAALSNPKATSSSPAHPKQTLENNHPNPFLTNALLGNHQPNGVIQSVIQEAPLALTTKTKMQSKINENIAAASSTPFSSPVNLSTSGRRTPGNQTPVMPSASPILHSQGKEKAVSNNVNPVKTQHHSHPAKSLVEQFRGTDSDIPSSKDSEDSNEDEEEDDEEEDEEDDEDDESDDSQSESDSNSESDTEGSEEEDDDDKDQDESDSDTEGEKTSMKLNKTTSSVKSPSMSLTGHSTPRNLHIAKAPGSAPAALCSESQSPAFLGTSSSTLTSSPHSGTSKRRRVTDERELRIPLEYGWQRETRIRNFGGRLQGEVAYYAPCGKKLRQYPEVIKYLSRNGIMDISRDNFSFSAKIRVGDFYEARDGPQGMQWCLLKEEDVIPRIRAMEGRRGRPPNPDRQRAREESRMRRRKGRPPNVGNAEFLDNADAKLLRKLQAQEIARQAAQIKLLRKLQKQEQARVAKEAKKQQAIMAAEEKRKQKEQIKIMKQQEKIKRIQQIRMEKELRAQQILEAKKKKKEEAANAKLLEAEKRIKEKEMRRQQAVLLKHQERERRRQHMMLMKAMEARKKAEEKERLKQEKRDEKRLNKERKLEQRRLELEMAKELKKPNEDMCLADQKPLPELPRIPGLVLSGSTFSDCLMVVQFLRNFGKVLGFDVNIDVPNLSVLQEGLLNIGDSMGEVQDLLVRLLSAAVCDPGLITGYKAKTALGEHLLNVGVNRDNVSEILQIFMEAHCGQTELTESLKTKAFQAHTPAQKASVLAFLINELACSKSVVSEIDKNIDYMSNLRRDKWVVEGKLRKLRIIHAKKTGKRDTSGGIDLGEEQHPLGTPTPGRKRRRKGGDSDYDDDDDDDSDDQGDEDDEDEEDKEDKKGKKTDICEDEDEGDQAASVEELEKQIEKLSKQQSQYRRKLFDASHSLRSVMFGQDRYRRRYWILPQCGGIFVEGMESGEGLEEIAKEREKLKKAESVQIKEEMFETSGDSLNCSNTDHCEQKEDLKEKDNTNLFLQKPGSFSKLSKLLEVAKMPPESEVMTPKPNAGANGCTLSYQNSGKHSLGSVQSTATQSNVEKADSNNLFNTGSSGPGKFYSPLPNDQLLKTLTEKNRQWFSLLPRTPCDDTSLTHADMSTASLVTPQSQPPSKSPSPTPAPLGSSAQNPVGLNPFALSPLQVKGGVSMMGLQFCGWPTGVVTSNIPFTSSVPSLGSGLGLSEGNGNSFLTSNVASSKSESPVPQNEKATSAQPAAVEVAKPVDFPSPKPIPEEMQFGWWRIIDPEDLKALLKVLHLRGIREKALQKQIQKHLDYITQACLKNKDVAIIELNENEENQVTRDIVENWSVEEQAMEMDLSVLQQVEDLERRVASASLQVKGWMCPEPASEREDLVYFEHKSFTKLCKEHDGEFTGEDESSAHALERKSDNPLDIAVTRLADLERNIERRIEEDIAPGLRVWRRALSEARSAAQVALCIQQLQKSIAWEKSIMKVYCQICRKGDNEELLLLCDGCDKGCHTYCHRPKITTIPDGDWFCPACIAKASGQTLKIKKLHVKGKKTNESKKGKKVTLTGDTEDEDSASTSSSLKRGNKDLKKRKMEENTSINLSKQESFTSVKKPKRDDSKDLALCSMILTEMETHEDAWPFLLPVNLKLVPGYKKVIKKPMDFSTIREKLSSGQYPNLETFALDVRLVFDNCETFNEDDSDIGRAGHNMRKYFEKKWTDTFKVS
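Protein-peptide AlphaScreen: BAZ2B 50 nM, b-H3K14Ac 50 nM, 1x PBS pH 7.4 + 0.01% Tween-20. Preincubation 30 min RT; cpd 30 min RT (top 110 uM); beads 20 min RT, light-protected.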
Sfp PPTase inh: qHTS Assay for Inhibitors of Bacillus subtilis Sfp phosphopantetheinyl transferase (PPTase); Potency, µM, hits mostly inhibitors; Biochemical Sfp PPTase activity, qHTS; 310,000 tested, 3.5% active; AID 1490, 2009;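 further: the enzyme is Sfp with the accession as filed and its product quenches rhodamine fluorescence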
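After 15 min at room temperature with compound, 15 nM Sfp received 5 uM rhodamine-CoA plus 12.5 uM BHQ-2-ybbR (50 mM Hepes pH 7.6, 10 mM MgCl2). Rate came from the fluorescence difference over 30 min, ex 525/em 598 nm.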
PLK1 PBD inh: qHTS for Inhibitors of PLK1-PDB (polo-like kinase 1 - polo-box domain): Primary Screen; Serine/threonine-protein kinase PLK1 (Homo sapiens), P53350; Plk1 PBD binding of FITC phosphopeptide, fluorescence polarization; Potency, µM, usual class: inhibitors; 360,000 tested, 2.8% active; further: series mostly up to about 57 µM; nearly all actives have a fitted effect of over 65% in size
A number is an active result; – = inactive; ? = inconclusive; · = not tested or not shown; ! = repeats disagree; [ ] = dose if it differs, or a comment. This is a sample that favours compounds with a hit; in the whole collection about 12% have one here. The call rests on the fitted dose curve; in most records, active means well fitted curve in the direction sought with a large enough effect; inconclusive means small, poorly fitted or top-dose-only effect, or another doubt; inactive means no such curve, though single readings can be large; an effect the other way counts as inactive or inconclusive.

SMILES	JMJD2A Tudor inh	HP1b binding inh	G9a inh	BAZ2B block	Sfp PPTase inh	PLK1 PBD inh
CC(C)c1ccc(N2C(=O)NC(=O)/C(=C/C=C/c3ccco3)C2=O)cc1	?	–	50µM	?	–	0.67µM
COc1ccc(OC)c(CNCCc2ccc(OC)c(OC)c2)c1	18µM	–	·	?	–	–
CCCc1[nH]nc2c1C(c1ccc(OC)c(Cn3nnc4ccccc43)c1)C(C#N)=C(N)O2 (configuration not stated)	?	–	–	–	–	12µM
CCN1C[C@@]2(COC)CCC(OC)[C@]34C5C[C@]6(O)[C@@H](OC)C[C@](OC(C)=O)(C([C@H](OC)C23)[C@H]14)C5[C@H]6OC(=O)c1ccc(OC)cc1 (some centres not stated)	·	·	·	·	–	·
NS(=O)(=O)c1ccc(N=Nc2c(O)[nH]c(=S)[nH]c2=O)cc1	–	–	·	–	–	–
COc1cc(-c2ccc(-[n+]3nc(-c4ccccc4)nn3-c3ccc([N+](=O)[O-])cc3)c(OC)c2)ccc1-[n+]1nc(-c2ccccc2)nn1-c1ccc([N+](=O)[O-])cc1	·	·	?	·	–	·
COc1ccc(CC(C)NCCc2ccc(OC)c(OC)c2)cc1 (configuration not stated)	–	–	–	–	–	–
C[C@H]1[C@@H](O)[C@@H](C)/C=C\C=CCC\C=C/C=C\C=C/C=C[C@@H](O[C@H]2O[C@@H](C)[C@@H](O)[C@@H](N)[C@@H]2O)C[C@@H]2O[C@@](O)(C[C@@H](O)[C@H]2C(=O)O)C[C@@H](O)[C@@H](O)CC[C@@H](O)C[C@@H](O)C[C@@H](O)CC(=O)O[C@H]1C	·	·	–[21.5 µM]	·	–	·
CCOC(=O)CNC(=O)CSP(=S)(OCC)OCC	–	–	?	–	79µM	–
CCCc1cc2c(n1Cc1cccc(Cl)c1)C(C)C1CN(C(=O)c3ccccc3)C(C)(C(=O)OC)C21 (configuration not stated)	·	·	·	·	–	·
C[C@@H](N)Cc1cnc[nH]1	?	–	?	·	–	–
CCCCC/C=C\C/C=C\CCCCCCCCCC(=O)NCCc1ccc(O)c(O)c1	·	·	·	·	–	·
COc1ccc2[nH]cc(CCN(C)C)c2c1	–	–	56µM!	–	–	–
COc1cc([C@@H]2c3cc4c(cc3[C@H](O)C3COC(=O)[C@@H]32)OCO4)cc(OC)c1OC (some centres not stated)	·	·	–	·	·	·
COc1ccc(OC)c(C(O)C(C)N)c1 (configuration not stated)	–	–	–	–	–	–
O=C(O)Cc1cnc[nH]1	7.1µM	–	9.5µM!	·	50µM	–
Clc1ccccc1N1CCN(Cc2ccc3c(c2)OCO3)CC1	28µM	?	–[12.7 µM]	79µM	–	–
COc1cc(OC)c(OC)cc1CNCCc1cccc(F)c1	7.9µM	?	–	56µM	–	–
Nc1c([N+](=O)[O-])ccc(Oc2ccccc2)c1Cl	·	·	·	·	–	·
CCOc1cc(C=C2C(=O)NC(=O)NC2=O)cc([N+](=O)[O-])c1O	·	·	·	56µM	35µM	·
Clc1ccccc1CN1CCN(c2ccccc2Cl)CC1	5.6µM	?	13µM	35µM	–	–
Cc1ccc(N2C(=O)NC(=O)/C(=C/C=C/c3ccco3)C2=O)cc1	–	–	?	–	50µM	?
CNCCc1ccc(OC)c(OC)c1	–	–	?	–	–	–
O=S(=O)(c1ccc(Cl)cc1)c1cc(Cl)c(Cl)cc1Cl	·	·	·	·	–	·
COc1ccc2[nH]cc(C(=O)CN(C)C)c2c1	–	–	·	·	·	–
SMILES	JMJD2A Tudor inh	HP1b binding inh	G9a inh	BAZ2B block	Sfp PPTase inh	PLK1 PBD inh
CCOC(=O)c1c(C)n(Cc2ccco2)c2ccc(O)cc12	–	–	8.9µM	?	45µM	–
CN1CC(C(=O)c2ccc(Cl)cc2)C(c2ccc(N(C)C)cc2)C1 (configuration not stated)	50µM	–	35µM	35µM	–	–
CCOC(=O)[C@]12Cc3cc(OC)ccc3[C@H]1N(C(C)C)C(=O)c1cc(OC)ccc12	·	·	·	·	·	8.4µM
CN1CCc2nc3sc(C(=O)NC4CC4)c(N)c3cc2C1	?	–	8.9µM	?	32µM	–
CCS(=O)(=O)C1=NN2C(=N)/C(=C\c3ccc(OC(=O)c4ccco4)cc3)C(=O)N=C2S1	–	–	40µM	?	?	?
CSc1ncc(/C=C2/C(=O)NC(=O)N(c3ccc(Cl)cc3)C2=O)cn1	?	–	8.9µM	–	56µM	12µM
CC(Oc1cc2oc(=O)c3c(c2cc1Cl)CCCC3)C(=O)NCc1ccccn1 (configuration not stated)	–	–	?	–	–	24µM
O=C(CN1CCCCC1)c1ccc(OC(F)F)cc1	–	–	?	–	–	–
CN(C)c1ccc(C=C2C=CC=C2)cc1	18µM	22µM	·	·	·	–
COC(=O)c1c(C)n(Cc2ccc3c(c2)OCO3)c2ccc(O)cc12	?	–	35µM	?	–	–
CC(C)C[C@H](NC(=O)[C@H](Cc1ccccc1)NC(=O)CNC(=O)[C@H](CS)N(C(=O)[C@@H](N)Cc1ccc(O)cc1)C(C)(C)C)C(=O)N([C@H](C(=O)O)[C@H](C)O)C(C)(C)C	·	·	–	·	–	·
C[C@@H](N)[C@@H](O)c1ccc(O)c(O)c1	·	·	2µM	·	56µM	·
CN1CCN(Cc2c(F)cccc2Cl)CC1	10µM	?	22µM	63µM	?	–
Cc1ccc(N2C(=O)NC(=O)/C(=C\c3cnc(-c4ccccc4)nc3)C2=O)cc1	?	–	?	–	56µM	8.4µM
CCOc1ccccc1CNCCc1ccc2c(c1)OCO2	–	–	–	–	–	–
N#CC1(c2ccccc2)CCN(C2CC(=O)N(c3ccc(F)cc3)C2=O)CC1 (configuration not stated)	–	–	·	–	–	–
O=C(CSc1ccc(Cl)cc1)NC1=NN(c2ccccc2)C(=O)C1	?	–	–	?	–	–
CC(C)n1c(N2CCN(S(=O)(=O)c3cccc([N+](=O)[O-])c3)CC2)nc2ccccc21	?	–	·	–	–	–
Cc1cccc(C2=NCC(=O)N(CC(=O)NCc3ccco3)c3sc4c(c32)CCCC4)c1	50µM	–	?	45µM	22µM	–
CCN(CC)c1ccc(CNCCc2ccc(F)cc2)cc1	?	–	13µM	45µM	–	–
CC(=O)N1CC[N+](C)(C)CC1	·	·	–	·	–	·
O=[N+]([O-])c1ccc(N2CCCCC2)c2ncccc12	?	?	?	?	–	–
CCOc1ccccc1NC(=O)c1cccn(Cc2ccccc2C)c1=O	–	–	–	–	·	·
O=[N+]([O-])c1cc2c(cc1CNCCc1ccc3c(c1)OCO3)OCO2	1.1µM	40µM	?	25µM	50µM	–
CNC(=O)Oc1ccccc1C(=O)Nc1ccccc1	·	·	–[12.7 µM]	·	–	·
SMILES	JMJD2A Tudor inh	HP1b binding inh	G9a inh	BAZ2B block	Sfp PPTase inh	PLK1 PBD inh
CN1CCN(c2ncc3ncc(=O)n(C)c3n2)CC1	·	·	–[0.501 µM]	·	–	·
CC(C)C(=O)Nc1ccc([N+](=O)[O-])c(C(F)(F)F)c1	–	–	2.5µM!	–	–	–
CCN(CC)CCOC(=O)C(C)(c1ccccc1)c1ccccc1	·	·	–[12.7 µM]	·	–	·
COc1cc(Cc2ccc(N)c(OC)c2)ccc1N	?	–	71µM	?	–	–
Cc1cc(C)cc(N2C(=O)NC(=O)/C(=C\C=C\c3ccco3)C2=O)c1	?	?	11µM	?	45µM	1.7µM
CCOc1ccccc1NC(=O)CCn1cccc1	–	–	?	·	–	–
